What all share (experiment): NCI-60 one-dose screen, 48 h (100 = growth as untreated, 0 = no growth, -100 = all killed)
One test relates to HOP-62 NSCLC. Conditions: 10 µM unless noted.
For a further test, the system named is A549/ATCC NSCLC. Conditions: 10 µM unless noted.
The test system of a further test is DU-145 prostate. Particulars: 10 µM unless noted.
Another test has as its system MALME-3M melanoma. Particulars: 10 µM unless noted.
In a further test the test system is RXF 393 renal. Particulars: 10 µM unless noted.
The next test has as its system SF-295 CNS. Conditions: 10 µM unless noted.
The subject of a further test is UACC-257 melanoma. Particulars: 10 µM unless noted.
For another test, the system named is SNB-19 CNS. Particulars: 10 µM unless noted.
In the next test the test system is LOX IMVI melanoma. Conditions: 10 µM unless noted.
Another test relates to SK-MEL-28 melanoma. Particulars: 10 µM unless noted.
For another test, the system named is SK-MEL-2 melanoma. Conditions: 10 µM unless noted.
The next test has as its system SN12C renal. Conditions: 10 µM unless noted.
The test system of another test is A498 renal. Conditions: 10 µM unless noted.
The next test concerns MOLT-4 leukemia. Particulars: 10 µM.
A further test relates to OVCAR-8 ovarian. Conditions: 10 µM unless noted.
In another test the test system is OVCAR-4 ovarian. Particulars: 10 µM unless noted.
The subject of the next test is SK-OV-3 ovarian. Conditions: 10 µM unless noted.
The test system of another test is BT-549 breast. Conditions: 10 µM.
In a further test the test system is HCC-2998 colon. Conditions: 10 µM unless noted.

This is part of a sample that, as a whole, favours compounds with a hit. Of some 83,000 tested, about 20% had one in any assay.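 Growth was measured after 48 h exposure to one concentration of compound in 96-well plates. Values under 10 count as active.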 Values without a mark were called inactive. Active and inactive are the calls of the source.

Experimental findings from PubChem BioAssay (NCI) are described below.

For `CCC[CH2][Sn]1([CH2]CCC)[O]C(=O)c2cccc([N+](=O)[O-])c2C(=O)[O]1`, the growth in the test with HOP-62 NSCLC was -90.7% (active); in the test on A549/ATCC NSCLC it was 42.4%; with DU-145 prostate, -96.7% (active); in the test with MALME-3M melanoma, -88.4% (active); in the test on RXF 393 renal, -95.2% (active); in the test with SF-295 CNS, -36.9% (active). The growth with UACC-257 melanoma was -94.1% (active); in the test on SNB-19 CNS, -92.8% (active); in the test on LOX IMVI melanoma it was -72% (active); with SK-MEL-28 melanoma, -93.3% (active); in the test with SK-MEL-2 melanoma, -92% (active); with SN12C renal, -83.4% (active). In addition, the growth with A498 renal is -94.5% (active); in the test on MOLT-4 leukemia it was -24.4% (active); in the test with OVCAR-8 ovarian, -93.1% (active); in the test on OVCAR-4 ovarian it was -91.6% (active); in the test with SK-OV-3 ovarian it was 12.2%; with BT-549 breast, -99.6% (active). Further, the growth in the test with HCC-2998 colon was -84.7% (active).

Turning to `O=C(CF)N(O)c1ccc(/C=C/c2ccccc2)cc1`, the growth is 36.4% in the test with A549/ATCC NSCLC; 1.13% (active) in the test on DU-145 prostate; 82.9% with MALME-3M melanoma; 50.7% with RXF 393 renal; 9.04% (active) in the test with SF-295 CNS; -7.11% (active) in the test with UACC-257 melanoma. The growth in the test with SNB-19 CNS is 54.3%; with LOX IMVI melanoma, 39.8%; with SK-MEL-28 melanoma it was 99.9%; with SK-MEL-2 melanoma, 94.9%; with SN12C renal it was 26.6%; in the test on A498 renal, -31.7% (active). Also, the growth in the test with MOLT-4 leukemia was 34.9%; with OVCAR-8 ovarian it was 39.9%; with OVCAR-4 ovarian, 70.8%; in the test on SK-OV-3 ovarian, 65.6%; with BT-549 breast, 44.9%; in the test on HCC-2998 colon, 25.4%.

On to `CC(=O)OC1CCC2(C)C(=CCC3C4CC(CN5CC5)C(=O)C4(C)CCC32)C1` (stereo not given), for which the growth with HOP-62 NSCLC is 121%; in the test with A549/ATCC NSCLC, 94.1%; in the test with DU-145 prostate it was 80.8%; with MALME-3M melanoma, 103%; with RXF 393 renal it was 93.6%; in the test on SF-295 CNS it was 95.5%. Also, the growth in the test on UACC-257 melanoma is 93.3%; in the test with SNB-19 CNS, 98.4%; in the test on LOX IMVI melanoma it was 44.1%; in the test with SK-MEL-2 melanoma, 106%; in the test with SN12C renal, 99.6%; with A498 renal it was 86.7%. Besides, the growth in the test on MOLT-4 leukemia was 15.6%; in the test with OVCAR-8 ovarian it was 85%; in the test with OVCAR-4 ovarian, 83.1%; in the test with SK-OV-3 ovarian, 98.2%; in the test with BT-549 breast, 96.9%; in the test on HCC-2998 colon, 112%.
